Assay outcomes as filed in PubChem.
HCMV antiviral: qHTS Assay for inhibitors of the human cytomegalovirus (HCMV) | AID 1259415, 2018 | 410,000 compounds, 4.5% hits | HFF cells, HCMV-luciferase reporter, 72 h; hits give low values | activity change, negative = inhibition, % at 57.5 µM; in the data active means activity change below about -60%; inconclusive means no clear call, values can overlap the other calls; inactive means above about -39%
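Compounds were evaluated in HFFs infected with an HCMV luciferase reporter virus (MOI 1 PFU/cell). Luciferase in lysates collected 72 h post infection served as the replication measure.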
HCV inhibitor: qHTS Assay for Inhibitors of Hepatitis C Virus (HCV). Huh7.5.1 HCVcc-Cre infection, luciferase reporter, 44 h. Potency, µM (top dose mostly 41.8 µM), for the others: at the top dose activity change, negative = inhibition, actives largely listed as inhibitors. 340,000 compounds, 3.4% hits. AID 651820, 2012; active means well fitted inhibition curve with a large enough effect; inconclusive means small, poorly fitted or top-dose-only effect, or another doubt; inactive means no such curve, though single readings can be large or run the other way; further: potency means the concentration at half of the fitted maximal effect
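Seed cells (1,000/well) for 4 h; treat with compound and infect with HCVcc-Cre, moi about 0.5. Incubate 44 h, then detect luciferase activity.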
Vaccinia mCherry: qHTS for Stage-Specific Inhibitors of Vaccinia Orthopoxvirus: mCherry Reporter Primary qHTS | Vaccinia virus mCherry reporter infection, fluorescence | Potency, µM (series often up to 36.5 µM), for the others: top-dose activity change, negative = inhibition, usual class: inhibitors | 310,000 compounds, 0.63% hits | AID 720579, 2013; calls by dose curve; tested in A549 cells; further: potency means the concentration at half of the fitted maximal effect; nearly all actives have a fitted effect of over 35% in size
Vaccinia Venus: qHTS for Stage-Specific Inhibitors of Vaccinia Orthopoxvirus: Venus Reporter Primary qHTS; Vaccinia virus Venus reporter expression, fluorescence; Potency, µM (highest dose often 36.5 µM), without a hit: at the top dose activity change, negative = inhibition, usual class: inhibitors; 330,000 compounds, 0.46% hits; AID 720580, 2013; calls by dose curve; tested in A549 cells; further: potency means the concentration at half of the fitted maximal effect; nearly all actives have a fitted effect of over 30% in size
FMDV inh: High Throughput Screening for Foot and Mouth Disease Virus Antivirals; FMDV antiviral cell-based qHTS; Potency, µM (titrated, usually from 57.9 µM), for the others: top-dose activity change, negative = inhibition, usual class: inhibitors; 410,000 compounds, 1.2% hits; calls by dose curve; tested in HEK293T cells; further: read-out not given here; potency means the concentration at half of the fitted maximal effect; nearly all actives have a fitted effect of over 45% in size
* hit, by the source's call; i = inactive; u = inconclusive; x = not tested or not shown; [ ] = remark or other dose. A selection: hits, their analogues and other compounds. The true share with any hit is near 7.3%. On the % scale 0 is the no-effect control and ±100 the full control effect.

SMILES	HCMV antiviral	HCV inhibitor	Vaccinia mCherry	Vaccinia Venus	FMDV inh
CN(C)CCNc1ncnc2c1sc1nc(-c3ccccc3)c3c(c12)CCCC3	-68*	u	u	10µM*	u
CCN(CC)CCCNCC(=O)Nc1ccc2c(c1)CCC2	19	10µM*	i	-4%	57%
COc1ccc(NC(=S)N(CCc2c(C)[nH]c3ccc(C)cc23)Cc2ccco2)cc1	8	u	-28%	u	-12%
CCCCc1ccc(NC(=O)N2CCN(c3cc(C)nc4ccccc34)CC2)c(C)c1	x	6.3µM*	x	x	35µM*
N/C(=N\OC(=O)c1ccc(Cl)cc1[N+](=O)[O-])c1ccccn1	-38	u	-12%	-14%	-14%
COc1ccc(-c2cc(-c3c(O)c(OC)c4occc4c3OC)[nH]n2)cc1OC	20	11µM*	-6%	u	x
COC(=O)c1[nH]c2c(c1C)C(=O)CC(c1cc(OC)c(OC)c(OC)c1)C2 (centres undefined)	-74*	10µM*	x	x	u
COc1cccc(C(O)c2ncc(-c3ccccc3)[nH]2)c1 (centres undefined)	-2	x	46%	3%	48%
CCCCCCCCCCOC(=O)Cn1c(COc2ccc(OC)cc2)[n+](C)c2ccccc21	x	u	u	11µM*	u
CCOC(=O)c1ccc(NC(=O)c2cccc(S(=O)(=O)N3CCOCC3)c2)cc1	-23	3.5µM*	x	u	u
CCOC(=O)C1CCCN(C(=O)c2cc3c(OC)c(OC)c(OC)cc3[nH]2)C1 (centres undefined)	1	2%	i	-16%	7%
CCCc1cc(=O)n2[nH]cc(-c3ccc(Cl)cc3)c2n1	-96*	u	u	u	u
O=C(c1ccccc1)N1CCN(c2nc3ccc([N+](=O)[O-])cc3s2)CC1	-67*	u	-16%	u	u
CCCCn1cnc2c(c(-c3ccccc3)c(-c3ccccc3)n2Cc2ccco2)c1=N	-15	-23%	i	-20%	-23%
O=C(Nc1ccccc1)c1nn(-c2ccccc2)c(=O)cc1C(F)(F)F	-4	u	x	9%	-12%
COc1ccc(NC(=O)c2c(NCc3cccc(OC)c3)sc3c2CCC3)cc1	42	x	-18%	-11%	-7%
O=C(Nc1ccc2nc(SCC(=O)N3CCCC3)sc2c1)c1cccc(Br)c1	-30	x	-16%	-19%	u
C=Cc1ccc(Cn2c(C)c(C(=O)NCc3cccc(C)c3)sc2=O)cc1	-65*	x	3%	0%	-5%
CC(NS(=O)(=O)c1ccccc1)C(=O)Nc1ccc2c(c1)OCCO2 (centres undefined)	7	0%	-2%	-19%	-2%
Cc1ccccc1-n1c(=O)c(C#N)cc2c(=O)n3ccccc3nc21	-24	8%	x	x	-18%
Cn1c(C(=O)NCc2ccc(F)cc2)cc2c(=O)n(C)c3ccccc3c21	-2	x	7%	-1%	-7%
CC(=O)Nc1ccc(Nc2nc(-c3ccccc3)nc3ccccc23)cc1	-94*	10µM*	-33%	u	u
C=CCn1c(SCC(=O)c2cc(C)n(C(C)COC)c2C)nc2sc(C)c(C)c2c1=O (centres undefined)	-5	10µM*	x	x	u
Cc1ccc(C)c(CN2C(=O)c3ccccc3S(=O)(=O)c3ccc(C(=O)NCCCN4CCCC(C)C4)cc32)c1 (centres undefined)	-14	x	-29%	u	23%
Cc1ccc(-c2nc(-c3ccccn3)no2)cc1	-91*	u	-18%	-14%	2.8µM*
SMILES	HCMV antiviral	HCV inhibitor	Vaccinia mCherry	Vaccinia Venus	FMDV inh
N#C/C(=C\c1cn(Cc2ccccc2)c2ccccc12)C(=O)NCc1ccco1	-34	u	-27%	-36%	-6%
Cc1occc1C(=O)Nc1cccc(-c2nc(CNC(=O)c3ccc(N4CCCCC4)cc3)c(C)o2)c1	x	x	-10%	-3%	20%
CCOC(=O)Cc1nn(CC)c(=O)c2ccccc12	-23	17%	x	x	6%
ClC1=C(Cl)[C@]2(Cl)[C@@H]3[C@H]4C[C@H]([C@@H]5O[C@H]45)[C@@H]3[C@@]1(Cl)C2(Cl)Cl	x	x	i	0%	-29%
Cc1ccc(-n2c(O)c(/C=N/NC(=O)C3COc4ccccc4O3)c3ccccc3c2=O)cc1 (centres undefined)	-61*	16%	-25%	-18%	-21%
O=C1NC(=O)N(c2ccccc2)C(=O)/C1=C\C=C\c1ccccc1	41	u	i[7.34 µM]	-8%[7.34 µM]	13µM*
O=C(Nc1ccc(Cl)cc1)N1CCC(c2nc(-c3ccc(F)cc3)no2)CC1	-91*	u	x	x	-21%
COc1ccc(Cl)cc1NC(=O)C1CCN(S(=O)(=O)c2ccc3c(c2)CC(C)N3C(C)=O)CC1 (centres undefined)	-63*	x	-16%	-8%	u
CCc1ccc(C(=O)Nc2nc3ccccc3[nH]2)cc1	-101*	u	-10%	u	5.6µM*
CC[C@@H]1Cn2c(c3nc(-c4ccccc4)nc-3n(C)c2=O)N1	x	x	x	x	-15%
Cc1csc(NC(=O)C2=NN(c3ccccc3)C(=O)CC2)n1	u	7%	i	-6%	5%
CC(C)(C)c1csc(NNC(=O)c2ccc(Br)cc2)n1	-97*	u	u	u	-4%
O=S(=O)(NCCc1csc(-c2cccc(F)c2)n1)c1cc(F)ccc1F	-106*	x	-15%	-3%	32%
C=CC(=O)N1C/C(=C/c2ccccc2)C(=O)/C(=C\c2ccccc2)C1	-97*	6.3µM*	u	8.9µM*	7.9µM*
Cc1csc(NC(=O)c2cc3c(s2)CCCCC3)n1	u	u	x	u	8.9µM*
COc1cc([C@@H]2c3cc4c(cc3C(O[C@@H]3O[C@@H]5COC(c6cccs6)O[C@H]5[C@H](O)[C@H]3O)C3COC(=O)[C@@H]32)OCO4)cc(OC)c1O (some centres undefined)	x	x	2µM*	u	-20%
COc1cccc(-c2cc(N3CCN(C(=O)c4ccoc4)CC3)n3nc(-c4cccc(Cl)c4)cc3n2)c1	-94*	x	-26%	u	-29%
Fc1cc(Br)ccc1Nc1nc2ccccc2n2nnnc12	-73*	20%	14%	-25%	17%
O=C1S/C(=C\c2ccc(N3CCOCC3)o2)C(=O)N1c1ccccc1	45	32µM*	10%	46%	2%
COc1cccc(C(=O)NCCSc2c(-c3ccc(F)cc3)[nH]c3ccccc23)c1OC	-25	x	-11%	-16%	0%
CCOC(=O)c1cccc(NC(=O)CN2C(=O)c3ccccc3Sc3ncccc32)c1	-4	x	-18%	-8%	0%
Cc1cc(C)n(-c2nc(SCCN(C)C)c3c4c(sc3n2)COC(C)(C)C4)n1	11	7.9µM*	x	x	-9%
O=C(Oc1cc(Cl)ccc1Cl)c1ccc(N2CCOCC2)c([N+](=O)[O-])c1	-5	16%	-9%	-3%	0%
